Experimental data taken from PubChem BioAssay (NCI).
Compounds without any hit were thinned out: in the full panel of roughly 83,000, 20% have a hit.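 For each line, cells grew in 96-well plates with the test compound present at a single concentration for 48 hours.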 Active and inactive are the calls of the source. The calls were made as follows: active = growth percent below 10; inactive = the rest.

Assays:
Test in all cases: NCI-60 one-dose screen, 48 h (100 = growth as untreated, 0 = no growth, -100 = all killed)
Settings in all cases: 10 µM unless noted
SK-MEL-2 melanoma = tested on: SK-MEL-2 melanoma
EKVX NSCLC = tested on: EKVX NSCLC
SN12C renal = tested on: SN12C renal
UO-31 renal = tested on: UO-31 renal
TK-10 renal = tested on: TK-10 renal
ACHN renal = tested on: ACHN renal
CAKI-1 renal = tested on: CAKI-1 renal
A498 renal = tested on: A498 renal
CCRF-CEM leukemia = tested on: CCRF-CEM leukemia
MOLT-4 leukemia = tested on: MOLT-4 leukemia

Measured: growth

CC(C)OC(=O)OCOP(=O)(OCOC(=O)OC(C)C)C1CCCN(O)C1=O (stereo not given)
active: SN12C renal 5.75% | UO-31 renal 9.98% | TK-10 renal 2.39% | A498 renal 1.16%
inactive: SK-MEL-2 melanoma 28.5% | EKVX NSCLC 47.8% | ACHN renal 26.9% | CAKI-1 renal 25.1% | CCRF-CEM leukemia 10% | MOLT-4 leukemia 22.5%

COc1ccc(/C(C)=C(\c2ccc(Cl)cc2)c2ccc(OCCN3CCCCC3)cc2)cc1F
inactive: SK-MEL-2 melanoma 64.1% | EKVX NSCLC 47.7% | SN12C renal 47.4% | UO-31 renal 11.6% | TK-10 renal 68.7% | ACHN renal 59.2% | CAKI-1 renal 17.8% | A498 renal 76% | CCRF-CEM leukemia 31% | MOLT-4 leukemia 23.8%

C[C@H]1[C@H]2C3=CC[C@@H]4[C@@]5(C)C/C(=C/c6ccncc6)C(=O)C(C)(C)[C@@H]5CC[C@@]4(C)[C@]3(C)CC[C@@]2(C(=O)N2CCN(C)CC2)CC[C@@H]1C
inactive: SK-MEL-2 melanoma 96.3% | EKVX NSCLC 78.3% | SN12C renal 78.9% | UO-31 renal 62.4% | TK-10 renal 86.1% | ACHN renal 91% | CAKI-1 renal 75.1% | A498 renal 93.9% | CCRF-CEM leukemia 64.7% | MOLT-4 leukemia 52.1%

c1ccc([P+](CCCc2n(Cc3ccc4ccccc4c3)c3ccccc3[n+]2Cc2ccc3ccccc3c2)(c2ccccc2)c2ccccc2)cc1
inactive: SK-MEL-2 melanoma 100% | EKVX NSCLC 59.4% | SN12C renal 55% | UO-31 renal 61.2% | TK-10 renal 89.2% | ACHN renal 81.4% | CAKI-1 renal 79.9% | A498 renal 67.2% | CCRF-CEM leukemia 43.2% | MOLT-4 leukemia 57.6%

CN1CCN(C(=O)[C@]23CCC(C)(C)C[C@@H]2C2=CC[C@@H]4[C@@]5(C)Cc6c([nH]c7ccccc67)C(C)(C)[C@@H]5CC[C@@]4(C)[C@]2(C)CC3)CC1
inactive: SK-MEL-2 melanoma 95.1% | EKVX NSCLC 77% | SN12C renal 88.1% | UO-31 renal 57.7% | TK-10 renal 92.4% | ACHN renal 86.9% | CAKI-1 renal 55.2% | A498 renal 96.5% | CCRF-CEM leukemia 71% | MOLT-4 leukemia 63%

O[C@H]1CO[C@H]2[C@@H]1OC[C@@H]2Oc1ccc(Nc2nc(Nc3ccc(F)c(Cl)c3)ncc2F)cc1Cl
inactive: SK-MEL-2 melanoma 113% | EKVX NSCLC 92.2% | SN12C renal 97% | UO-31 renal 88% | TK-10 renal 105% | ACHN renal 105% | CAKI-1 renal 93.5% | A498 renal 94.4% | CCRF-CEM leukemia 103% | MOLT-4 leukemia 103%

O=S(=O)(NCCNc1cc(-c2c(-c3cccc(O)c3)nc3sccn23)ccn1)c1ccc(Cl)cc1
inactive: SK-MEL-2 melanoma 79% | EKVX NSCLC 62.1% | SN12C renal 52.8% | TK-10 renal 84.2% | ACHN renal 61.2% | CAKI-1 renal 36.1% | A498 renal 57.1% | CCRF-CEM leukemia 40.1% | MOLT-4 leukemia 33.9%
active: UO-31 renal 3.45%

CSc1ccc(Cl)c(C(=O)Nc2sccc2C(N)=O)c1
inactive: SK-MEL-2 melanoma 92.7% | EKVX NSCLC 108% | SN12C renal 93.6% | UO-31 renal 80.6% | TK-10 renal 158% | ACHN renal 102% | CAKI-1 renal 112% | A498 renal 94.2% | CCRF-CEM leukemia 94.1% | MOLT-4 leukemia 125%

CCn1nc(C#Cc2c(C)ccc3c(Nc4ccc(Cl)cc4)nccc23)c2c(N)ncnc21
inactive: EKVX NSCLC 36.6% | SN12C renal 15.6% | TK-10 renal 16.8% | CAKI-1 renal 18.8% | A498 renal 11.7% | CCRF-CEM leukemia 10.5% | MOLT-4 leukemia 20.9%
active: SK-MEL-2 melanoma -50.8% | UO-31 renal 8.45% | ACHN renal 8.02%

Cc1ccccc1NC(=O)CN(C)C
inactive: SK-MEL-2 melanoma 84.8% | EKVX NSCLC 108% | SN12C renal 97% | UO-31 renal 81.2% | TK-10 renal 86.8% | ACHN renal 99.6% | CAKI-1 renal 103% | A498 renal 83.8% | CCRF-CEM leukemia 107% | MOLT-4 leukemia 94.2%

O=C(Oc1ccc([N+](=O)[O-])cc1)c1ccc(CBr)cc1
inactive: SK-MEL-2 melanoma 101% | EKVX NSCLC 103% | SN12C renal 89.9% | UO-31 renal 83.3% | TK-10 renal 99.3% | ACHN renal 95.2% | CAKI-1 renal 86.2% | A498 renal 86.5% | CCRF-CEM leukemia 68.7% | MOLT-4 leukemia 82.7%

C[C@@H](C[C@H](CCOCc1cccnc1)c1ccccc1)c1cc2ccccc2o1
inactive: SK-MEL-2 melanoma 89.7% | EKVX NSCLC 94.2% | SN12C renal 95.1% | UO-31 renal 75.9% | TK-10 renal 95.3% | ACHN renal 93.1% | CAKI-1 renal 77.6% | A498 renal 101% | CCRF-CEM leukemia 94.1% | MOLT-4 leukemia 84.1%

CCCCNC(=O)c1cc(NCc2cc(O)ccc2O)ccc1O
inactive: SK-MEL-2 melanoma 93.6% | EKVX NSCLC 95% | SN12C renal 89.7% | UO-31 renal 57% | TK-10 renal 101% | ACHN renal 89.4% | CAKI-1 renal 87.3% | A498 renal 88.9% | MOLT-4 leukemia 61.5%
active: CCRF-CEM leukemia 8.3%

Cn1cc(-c2ccc3nc(-c4ccc(CC(=O)Nc5cc(C(C)(C)C)no5)cc4)cnc3c2)cn1
inactive: SK-MEL-2 melanoma 22.2% [30 µM] | EKVX NSCLC 26.1% [30 µM] | TK-10 renal 63.5% [30 µM] | CCRF-CEM leukemia 45.9% [30 µM] | MOLT-4 leukemia 22.1% [30 µM]
active: SN12C renal 3.38% [30 µM] | UO-31 renal 7.7% [30 µM] | ACHN renal 5.16% [30 µM] | CAKI-1 renal 6.29% [30 µM] | A498 renal -4.96% [30 µM]

COc1ccc(-c2nc3ccccn3c2/C=C/C(=O)c2cc(OC)c(OC)c(OC)c2)cc1
inactive: SK-MEL-2 melanoma 52.6% | EKVX NSCLC 90.4% | SN12C renal 54.8% | UO-31 renal 42.9% | TK-10 renal 73.6% | ACHN renal 43.1% | CAKI-1 renal 59.1% | A498 renal 55% | CCRF-CEM leukemia 41.7% | MOLT-4 leukemia 61.6%

O=C1c2cccc3c(-c4ccc(-c5nc6c7ccccc7c7ccccc7c6[nH]5)cc4)ccc(c23)C(=O)N1CCN1CCNCC1
inactive: SK-MEL-2 melanoma 105% | EKVX NSCLC 97% | SN12C renal 93.4% | UO-31 renal 94.2% | TK-10 renal 104% | ACHN renal 71.7% | CAKI-1 renal 91.4% | A498 renal 107% | CCRF-CEM leukemia 37.5% | MOLT-4 leukemia 53.4%

NC(=O)c1c(NC(=O)c2ccccn2)sc2c1CCC(=O)C2
active: UO-31 renal 4.56% | ACHN renal 5.89% | CAKI-1 renal -2.09%
inactive: SK-MEL-2 melanoma 37.8% | EKVX NSCLC 33.8% | SN12C renal 25.9% | TK-10 renal 38.3% | A498 renal 86.1% | CCRF-CEM leukemia 12.7% | MOLT-4 leukemia 81.6%

C=C(C)[C@@H]1CC[C@]2(C(=O)NCC(=O)O)CC[C@]3(C)[C@H](CC[C@@H]4[C@@]5(C)Cc6c([nH]c7ccccc67)C(C)(C)[C@@H]5CC[C@]43C)[C@@H]12
inactive: SK-MEL-2 melanoma 92.4% | EKVX NSCLC 84.7% | SN12C renal 72.2% | UO-31 renal 55.4% | TK-10 renal 103% | ACHN renal 87.4% | CAKI-1 renal 78.5% | A498 renal 77.2% | CCRF-CEM leukemia 72.8% | MOLT-4 leukemia 78.4%

CCOC(=O)c1ccc(-c2ccc3cc(OC)ccc3c2)nc1C
inactive: SK-MEL-2 melanoma 102% | EKVX NSCLC 99.4% | SN12C renal 101% | UO-31 renal 93.9% | TK-10 renal 84.3% | ACHN renal 96.8% | CAKI-1 renal 114% | A498 renal 99.8% | CCRF-CEM leukemia 95.3% | MOLT-4 leukemia 78%

O[C@H]1CO[C@H]2[C@@H]1OC[C@@H]2Oc1ccc(Nc2ccnc(Nc3ccc(O[C@H]4CO[C@H]5[C@@H]4OC[C@@H]5O)c(Cl)c3)n2)cc1Cl
inactive: EKVX NSCLC 25.2% | TK-10 renal 28.5% | ACHN renal 20.3% | CAKI-1 renal 27.3% | A498 renal 22.7%
active: SK-MEL-2 melanoma 4.23% | SN12C renal -2.74% | UO-31 renal 6.06% | CCRF-CEM leukemia 7.39% | MOLT-4 leukemia 5.65%

Cc1c(C(=O)O)nnn1-c1nccs1
inactive: SK-MEL-2 melanoma 94.1% | EKVX NSCLC 92.9% | SN12C renal 101% | UO-31 renal 91% | TK-10 renal 101% | ACHN renal 99.9% | CAKI-1 renal 94.3% | A498 renal 86.4% | CCRF-CEM leukemia 93.3% | MOLT-4 leukemia 103%

CC12CC(C#N)CCC1O2 (stereo not given)
inactive: SK-MEL-2 melanoma 116% | EKVX NSCLC 120% | SN12C renal 105% | UO-31 renal 96% | TK-10 renal 119% | ACHN renal 101% | CAKI-1 renal 111% | A498 renal 121% | CCRF-CEM leukemia 92.4% | MOLT-4 leukemia 96.2%

CCN(CC)CCOc1ccc(/C(=C(\C)c2ccc(OC)c(F)c2)c2ccc(Cl)cc2)cc1
inactive: SK-MEL-2 melanoma 95.9% | EKVX NSCLC 96.5% | SN12C renal 83.5% | UO-31 renal 75.6% | TK-10 renal 82.6% | ACHN renal 89.8% | CAKI-1 renal 67.2% | A498 renal 102% | CCRF-CEM leukemia 60.2% | MOLT-4 leukemia 70.8%

COc1cccc(-c2cnco2)c1OCc1c(C)c(COc2c(OC)cccc2-c2cnco2)c(C)c(COc2c(OC)cccc2-c2cnco2)c1C
active: A498 renal -13.6%
inactive: SK-MEL-2 melanoma 60.9% | EKVX NSCLC 52.8% | SN12C renal 51.4% | UO-31 renal 30.8% | TK-10 renal 28.1% | ACHN renal 29.6% | CAKI-1 renal 88.7% | CCRF-CEM leukemia 94.5% | MOLT-4 leukemia 91.2%

Clc1ccc(/C=N\N=c2\scc(-c3ccc(Cl)cc3)n2/N=C/c2ccc(Cl)cc2)cc1
inactive: SK-MEL-2 melanoma 91.4% | EKVX NSCLC 109% | SN12C renal 102% | UO-31 renal 95.7% | TK-10 renal 92.5% | ACHN renal 106% | CAKI-1 renal 107% | A498 renal 92.1% | CCRF-CEM leukemia 97% | MOLT-4 leukemia 91.7%

c1ccc2c(c1)nc(-n1ccnc1)c1nc3ccccc3n12
inactive: SK-MEL-2 melanoma 88.7% | EKVX NSCLC 74.1% | SN12C renal 52.6% | UO-31 renal 46.1% | TK-10 renal 72.4% | ACHN renal 32.3% | CAKI-1 renal 56% | A498 renal 79.7% | CCRF-CEM leukemia 78% | MOLT-4 leukemia 74.9%
